Molecules are shown by their SMILES. Values without a mark were called inactive.

Results on 1 molecule are retold here after the supplement of paper PMC11732987, “Enantioselective OTUD7B fragment discovery through chemoproteomics screening and high-throughput optimisation” (Communications Chemistry, 2025).

What all share (assay): log2 ratio of Biotin-Ahx-Ub-VS probe labelling (fragment/DMSO); higher = less target engagement (more negative = stronger competition), active = hit call of the paper (q ≤ 0.05, log2 ratio ≤ -1)
Details in all cases: compound concentration: 200 uM; treatment time: 3 h

For one test, the target named is T1, OTUD6B (UniProt Q8N6M0).
T1 sequence (whole entry): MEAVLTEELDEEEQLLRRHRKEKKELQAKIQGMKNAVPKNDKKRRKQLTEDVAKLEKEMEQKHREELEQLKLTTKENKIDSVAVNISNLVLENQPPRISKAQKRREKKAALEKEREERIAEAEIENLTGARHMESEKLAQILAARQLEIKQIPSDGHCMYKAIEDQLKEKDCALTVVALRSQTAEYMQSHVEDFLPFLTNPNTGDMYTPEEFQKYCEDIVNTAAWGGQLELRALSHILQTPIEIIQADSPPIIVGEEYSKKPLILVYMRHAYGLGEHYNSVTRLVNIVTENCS
The method in brief: (§1)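 Using Biotin-Ahx-Ub-VS at 0.5 µM final for 1 h, DUBs were labelled in HEK293T lysate (495 µg per sample) that had first been treated in triplicate with fragment at 200 µM or vehicle for 3 h. NeutrAvidin enrichment, LysC and trypsin digestion and diaPASEF LC-MS/MS followed. Spectronaut label-free quantities were global-median-normalised. Values are average log2 fragment/vehicle ratios by unpaired t-test, using proteins with ≥2 unique peptides.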

The target of another test is T2, OTUD7B (UniProt Q6GQQ9).
T2 sequence (whole entry): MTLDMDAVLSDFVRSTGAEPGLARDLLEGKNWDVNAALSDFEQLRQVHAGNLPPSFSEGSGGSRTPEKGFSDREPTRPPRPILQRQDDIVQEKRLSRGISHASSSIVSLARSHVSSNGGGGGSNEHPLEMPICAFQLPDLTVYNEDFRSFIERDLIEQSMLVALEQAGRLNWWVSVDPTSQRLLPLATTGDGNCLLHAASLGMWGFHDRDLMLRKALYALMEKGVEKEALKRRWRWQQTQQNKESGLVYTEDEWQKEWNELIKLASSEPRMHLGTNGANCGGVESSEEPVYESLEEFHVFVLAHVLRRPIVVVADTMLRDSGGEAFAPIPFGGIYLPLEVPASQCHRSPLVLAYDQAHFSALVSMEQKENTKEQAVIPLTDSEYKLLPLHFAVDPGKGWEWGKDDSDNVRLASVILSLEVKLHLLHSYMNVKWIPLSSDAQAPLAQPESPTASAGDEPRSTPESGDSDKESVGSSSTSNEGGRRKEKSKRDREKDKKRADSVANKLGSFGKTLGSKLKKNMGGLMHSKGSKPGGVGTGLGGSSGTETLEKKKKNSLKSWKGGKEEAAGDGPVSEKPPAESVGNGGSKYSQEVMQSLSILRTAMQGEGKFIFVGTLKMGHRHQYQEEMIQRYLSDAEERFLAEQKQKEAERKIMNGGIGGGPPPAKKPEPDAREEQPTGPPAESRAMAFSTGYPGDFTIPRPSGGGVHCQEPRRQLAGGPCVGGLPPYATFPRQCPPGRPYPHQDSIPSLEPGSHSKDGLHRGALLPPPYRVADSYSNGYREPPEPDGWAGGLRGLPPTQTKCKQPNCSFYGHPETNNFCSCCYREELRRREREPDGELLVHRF
The method in brief: as §1

The target in a further test is PRPF8 (UniProt Q6P2Q9). The method in brief: as §1
The next test deals with T3, PSMD7 (UniProt P51665).
T3 sequence (whole entry): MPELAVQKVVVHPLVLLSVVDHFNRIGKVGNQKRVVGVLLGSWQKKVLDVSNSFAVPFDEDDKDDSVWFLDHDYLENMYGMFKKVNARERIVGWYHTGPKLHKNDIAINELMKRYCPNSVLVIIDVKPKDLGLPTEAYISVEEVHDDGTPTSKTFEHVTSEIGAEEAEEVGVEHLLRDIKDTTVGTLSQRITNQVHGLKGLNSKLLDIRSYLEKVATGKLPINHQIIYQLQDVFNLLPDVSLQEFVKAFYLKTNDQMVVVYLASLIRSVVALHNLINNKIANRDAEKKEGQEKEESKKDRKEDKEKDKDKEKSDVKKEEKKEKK
The method in brief:
as §1

For the next test, the target named is UCHL1 (UniProt P09936). The method in brief: as §1
Chain of UCHL1 (P09936 whole entry, looked up): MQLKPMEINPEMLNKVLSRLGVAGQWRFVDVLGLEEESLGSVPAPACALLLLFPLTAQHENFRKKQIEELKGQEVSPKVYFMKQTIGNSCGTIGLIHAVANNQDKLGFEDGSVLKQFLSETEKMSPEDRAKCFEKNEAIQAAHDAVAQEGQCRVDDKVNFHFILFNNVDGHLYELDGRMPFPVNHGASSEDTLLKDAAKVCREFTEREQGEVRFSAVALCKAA
Another test addresses T4, UCHL3 (UniProt P15374).
T4 sequence (whole entry): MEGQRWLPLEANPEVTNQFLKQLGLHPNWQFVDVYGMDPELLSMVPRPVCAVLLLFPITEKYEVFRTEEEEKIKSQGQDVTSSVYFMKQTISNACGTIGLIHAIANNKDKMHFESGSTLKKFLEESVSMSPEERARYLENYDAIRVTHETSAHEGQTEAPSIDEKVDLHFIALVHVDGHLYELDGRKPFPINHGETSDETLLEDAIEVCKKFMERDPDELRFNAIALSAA
The method in brief:
as §1

The next test addresses T5, UCHL5 (UniProt Q9Y5K5).
T5 sequence (whole entry): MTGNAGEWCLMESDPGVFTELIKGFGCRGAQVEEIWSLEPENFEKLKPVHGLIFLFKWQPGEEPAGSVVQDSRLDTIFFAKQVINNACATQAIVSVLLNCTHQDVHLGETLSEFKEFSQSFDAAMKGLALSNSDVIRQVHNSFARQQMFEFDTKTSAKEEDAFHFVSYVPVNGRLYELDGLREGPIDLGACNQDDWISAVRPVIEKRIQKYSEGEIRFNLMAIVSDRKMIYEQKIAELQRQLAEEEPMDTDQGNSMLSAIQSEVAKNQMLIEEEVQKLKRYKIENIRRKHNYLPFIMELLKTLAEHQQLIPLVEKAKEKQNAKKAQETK
The method, boiled down: as §1

A further test has as its target USP10 (UniProt Q14694). The method in brief: as §1
The target in another test is T6, USP15 (UniProt Q9Y4E8).
T6 sequence (whole entry): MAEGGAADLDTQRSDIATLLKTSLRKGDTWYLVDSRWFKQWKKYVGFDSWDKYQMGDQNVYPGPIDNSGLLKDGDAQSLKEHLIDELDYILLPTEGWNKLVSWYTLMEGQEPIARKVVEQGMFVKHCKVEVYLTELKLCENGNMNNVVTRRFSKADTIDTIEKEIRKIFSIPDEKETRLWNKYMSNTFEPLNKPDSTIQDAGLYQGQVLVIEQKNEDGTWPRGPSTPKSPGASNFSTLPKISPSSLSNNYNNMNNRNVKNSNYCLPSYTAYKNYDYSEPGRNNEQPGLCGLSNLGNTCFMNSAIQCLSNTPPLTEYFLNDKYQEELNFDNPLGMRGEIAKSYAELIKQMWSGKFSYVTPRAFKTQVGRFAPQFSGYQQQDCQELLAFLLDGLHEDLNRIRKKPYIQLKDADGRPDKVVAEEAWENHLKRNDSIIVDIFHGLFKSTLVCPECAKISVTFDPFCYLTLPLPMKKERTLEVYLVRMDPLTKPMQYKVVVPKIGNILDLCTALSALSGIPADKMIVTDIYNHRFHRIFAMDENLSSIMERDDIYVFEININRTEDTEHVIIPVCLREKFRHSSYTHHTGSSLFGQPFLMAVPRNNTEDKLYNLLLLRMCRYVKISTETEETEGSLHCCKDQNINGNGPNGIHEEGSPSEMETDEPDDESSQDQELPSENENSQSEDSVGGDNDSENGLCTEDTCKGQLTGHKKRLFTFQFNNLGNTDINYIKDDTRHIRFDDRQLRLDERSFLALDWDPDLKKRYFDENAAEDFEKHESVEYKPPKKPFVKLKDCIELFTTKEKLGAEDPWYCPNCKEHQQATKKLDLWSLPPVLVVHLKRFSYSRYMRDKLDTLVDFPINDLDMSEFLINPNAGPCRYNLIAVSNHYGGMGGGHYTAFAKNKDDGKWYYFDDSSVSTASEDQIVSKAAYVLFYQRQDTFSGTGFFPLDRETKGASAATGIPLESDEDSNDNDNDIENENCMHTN
The method in brief: as §1

A further test concerns the target USP16 (UniProt Q9Y5T5). The method, boiled down: as §1

Chain of USP16 (Q9Y5T5 whole entry, looked up): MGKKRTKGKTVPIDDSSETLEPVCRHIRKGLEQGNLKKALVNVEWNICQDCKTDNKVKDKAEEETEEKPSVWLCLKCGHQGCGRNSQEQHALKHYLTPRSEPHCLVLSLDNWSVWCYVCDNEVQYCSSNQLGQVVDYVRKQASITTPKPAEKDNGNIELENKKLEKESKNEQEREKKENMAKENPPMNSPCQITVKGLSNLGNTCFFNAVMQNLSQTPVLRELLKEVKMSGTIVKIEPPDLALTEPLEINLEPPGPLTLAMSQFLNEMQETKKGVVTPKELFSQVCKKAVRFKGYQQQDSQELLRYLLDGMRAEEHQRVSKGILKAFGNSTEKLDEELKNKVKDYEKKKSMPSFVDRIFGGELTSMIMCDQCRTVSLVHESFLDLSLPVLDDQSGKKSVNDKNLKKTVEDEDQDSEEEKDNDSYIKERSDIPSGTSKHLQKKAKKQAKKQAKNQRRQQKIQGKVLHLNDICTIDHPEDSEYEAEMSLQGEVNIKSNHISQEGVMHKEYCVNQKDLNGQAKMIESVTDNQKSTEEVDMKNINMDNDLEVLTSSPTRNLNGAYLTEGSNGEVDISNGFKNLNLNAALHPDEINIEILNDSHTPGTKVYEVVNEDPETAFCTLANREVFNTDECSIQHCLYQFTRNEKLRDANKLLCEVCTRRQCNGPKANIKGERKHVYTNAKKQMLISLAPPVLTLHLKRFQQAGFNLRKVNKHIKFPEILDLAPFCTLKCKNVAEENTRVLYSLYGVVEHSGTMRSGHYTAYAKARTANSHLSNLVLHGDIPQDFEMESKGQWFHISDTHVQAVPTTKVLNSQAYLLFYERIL
Chain of USP10 (Q14694 whole entry): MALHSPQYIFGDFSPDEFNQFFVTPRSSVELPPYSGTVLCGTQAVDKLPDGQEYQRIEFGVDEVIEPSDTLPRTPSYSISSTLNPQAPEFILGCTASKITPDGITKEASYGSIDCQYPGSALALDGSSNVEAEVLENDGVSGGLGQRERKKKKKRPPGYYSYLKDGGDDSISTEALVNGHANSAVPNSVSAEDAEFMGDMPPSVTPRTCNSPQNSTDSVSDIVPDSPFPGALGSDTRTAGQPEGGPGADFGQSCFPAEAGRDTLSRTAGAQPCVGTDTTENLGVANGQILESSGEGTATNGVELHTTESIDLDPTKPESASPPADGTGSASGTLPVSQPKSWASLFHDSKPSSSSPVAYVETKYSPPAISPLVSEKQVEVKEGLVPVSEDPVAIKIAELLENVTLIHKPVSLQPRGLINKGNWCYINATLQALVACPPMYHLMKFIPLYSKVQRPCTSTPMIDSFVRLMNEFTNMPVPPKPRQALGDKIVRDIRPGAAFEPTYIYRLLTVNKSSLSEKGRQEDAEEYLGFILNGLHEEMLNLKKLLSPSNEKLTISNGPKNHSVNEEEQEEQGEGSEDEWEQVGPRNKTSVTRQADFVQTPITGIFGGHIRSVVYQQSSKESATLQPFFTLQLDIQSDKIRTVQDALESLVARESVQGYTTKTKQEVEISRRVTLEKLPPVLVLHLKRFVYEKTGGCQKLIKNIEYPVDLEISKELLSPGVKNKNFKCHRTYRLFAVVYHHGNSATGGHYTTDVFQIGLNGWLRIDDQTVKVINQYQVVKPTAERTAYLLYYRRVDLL

Turning to `O=C(O)C1Cc2ccccc2CN1C(=O)CCl` (stereo not given), the “log2 ratio of Biotin-Ahx-Ub-VS probe labelling” value with OTUD6B is -0.439; with OTUD7B, -0.732; with PRPF8, -0.175; in the test with PSMD7 it was -0.239; with UCHL1 it was -1.8 (active); in the test with UCHL3 it was -0.19. Besides, the “log2 ratio of Biotin-Ahx-Ub-VS probe labelling” value with UCHL5 is -0.324; in the test with USP10, -0.112; with USP15, -0.35; in the test with USP16 it was 0.23.
